This note sets out measurements from PubChem BioAssay (Tox21).

Test [1] in a line: qHTS assay to identify small molecule agonists of the androgen receptor (AR) signaling pathway in the presence of an antagonist - cell viability counter screen (AID 1259379).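 Also: MDA-kb2 human breast cancer cells carrying an MMTV luciferase reporter; series mostly up to about 92 µM; nearly all actives have a fitted effect of over 25% in size.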 An outline of the steps: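 Cytotoxicity is assessed by CellTiter-Fluor in MDA-kb2 cells carrying an MMTV-driven luciferase reporter. Cells receive 3.0uM nilutamide plus compounds at 15 concentrations and incubate 16 hr at 37C without CO2 before fluorescence reading.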

Test [2] in a line: qHTS assay to identify small molecule agonists of the estrogen receptor beta (ER-beta) signaling pathway - cell viability counter screen (AID 1259380). Also: nearly all actives have a fitted effect of over 30% in size. An outline of the steps:
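Cytotoxicity is measured in parallel with the reporter screen: after 16 hr compound exposure at 37C and a 2 hr LiveBLAzer step, CellTiter-Glo is added to the same ER-beta-UAS-bla HEK293T wells and luminescence read after 30 min.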

The nature of test [3]: qHTS assay to identify small molecule antagonists of the estrogen receptor beta (ER-beta) signaling pathway - cell viability counter screen (AID 1259382).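 Also: HEK293T cells carrying ER-beta-UAS-bla reporter stimulated with estradiol; series mostly up to about 92 µM; nearly all actives have a fitted effect of over 55% in size.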 An outline of the steps: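 Cytotoxicity counter screen multiplexed with the beta-lactamase antagonist assay: GripTite HEK293T ER-beta-bla cells were treated 16 hr with test chemicals in the presence of 1nM 17-beta-estradiol, and viability was measured by CellTiter-Glo.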

In test [4] the target is Estrogen receptor (Homo sapiens) (UniProt P03372). Briefly: qHTS assay to identify small molecule agonists of the estrogen receptor alpha (ER-alpha) signaling pathway in the presence of an antagonist (AID 1259383; calls by dose curve; also: top concentration of the series differs between compounds; nearly all actives have a fitted effect of over 15% in size). An outline of the steps:
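Agonist-mode confirmation in the presence of the ER antagonist ICI-182,780 at 10.0nM final. Breast-derived VM7Luc4E2 reporter cells were exposed to compounds for 22hr, and ERE-driven luciferase was quantified by luminescence.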

Test [5] can be described thus: qHTS assay to identify small molecule agonists or antagonists of the thyroid stimulating hormone receptor (TSHR) signaling pathway - wild type cell line counter screen (AID 1259384; calls by dose curve). An outline of the steps:
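Counter screen in untransfected Hek293: compounds (15-point titration, triplicate) plus phosphodiesterase inhibitor Ro20-1724 added after 18 h plating; 30 min RT. Intracellular cAMP via competitive d2/cryptate immunoassay, 1 h incubation.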

Test [6] has as its target Thyrotropin receptor (Homo sapiens) (UniProt P16473). As to the kind of experiment: qHTS assay to identify small molecule antagonists of the thyroid stimulating hormone receptor (TSHR) signaling pathway (AID 1259385; calls by dose curve; also: nearly all actives have a fitted effect of over 20% in size). An outline of the steps: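 Antagonist mode: compound-treated TSHR-expressing HEK293 cells were stimulated with 1.5 ng/mL TSH (final) in presence of Ro20-1724 for 30 min at RT. HTRF cAMP detection after 1 h; each compound tested at 15 concentrations, triplicate.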

Test [7] is described as follows: qHTS assay to identify small molecule agonists of the estrogen receptor alpha (ER-alpha) signaling pathway in the presence of an antagonist - cell viability counter screen (AID 1259386).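 Also: series mostly up to about 92 µM; cells exposed to compounds for 22 h at 37 °C before the viability read; nearly all actives have a fitted effect of over 30% in size.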 An outline of the steps:
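Cytotoxicity was measured in parallel with the ERE-luciferase agonist screen, in the same wells. The cells were VM7Luc4E2, which endogenously express ER-alpha, and treatment was with compounds plus 10.0nM ICI-182,780 for 22hr.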

Test [8] concerns the target Progesterone receptor (Homo sapiens) (UniProt P06401). As to the kind of experiment: qHTS assay to identify small molecule agonists of the progesterone receptor (PR) signaling pathway (AID 1346784; calls by dose curve; also: nearly all actives have a fitted effect of over 30% in size). An outline of the steps:
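Reporter assay, GripTite PR-UAS-bla HEK 293T cells: 16 hr exposure to DMSO-dissolved compounds at 37C, 5% CO2, in steroid-depleted (2% charcoal-stripped FBS) medium; beta-lactamase measured by FRET fluorescence.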

Test [9] shares this target. As to the kind of experiment: qHTS assay to identify small molecule antagonists of the progesterone receptor (PR) signaling pathway (AID 1346795; active = well fitted inhibition curve with a large enough effect in the signal ratio in the repeat runs, not every such curve was filed as active; the % refers to the signal ratio). An outline of the steps:
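Stimulus R5020 at 1 nM final; cells HEK293T PR-UAS-bla; medium with 2% charcoal-stripped FBS; compound exposure 16 hr at 37C, 5% CO2; detection by FRET beta-lactamase substrate, 2 hr, room temperature.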

Test [10] can be described thus: qHTS assay to identify small molecule antagonists of the progesterone receptor (PR) signaling pathway - cell viability counter screen (AID 1346798). Also: series mostly up to about 92 µM; nearly all actives have a fitted effect of over 50% in size. An outline of the steps: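 In the same plates used for the beta-lactamase readout, cell viability of compound- and R5020-treated PR-UAS-bla HEK293T cells (16 hr, 37C) was assessed by CellTiter-Glo luminescence.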
Test [11] can be described thus: qHTS assay to identify small molecule agonists of the progesterone receptor (PR) signaling pathway - cell viability counter screen (AID 1346799; calls by dose curve; also: nearly all actives have a fitted effect of over 45% in size). An outline of the steps: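 Multiplexed viability read: CellTiter-Glo luminescence, 30 min RT, following LiveBLAzer FRET measurement on PR-UAS-bla HEK293T cells exposed to compounds 16 hr.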
Test [12] in a line: qHTS assay to identify small molecule antagonists of the TGF-beta/Smad signaling pathway - cell viability counter screen (AID 1346824). Also: nearly all actives have a fitted effect of over 50% in size. An outline of the steps:
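Cytotoxicity counter-screen run in the same wells as the beta-lactamase Smad reporter read: CellTiter-Glo luminescence after 30 min at room temperature. HEK 293T SBE-bla cells had 5 hr compound exposure at 37 C with TGF-beta1 (0.25 ng/mL stock).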

Test [13] in a line: qHTS assay to identify small molecule agonists of the TGF-beta/Smad signaling pathway - cell viability counter screen (AID 1346829). Also: top concentration of the series differs between compounds; nearly all actives have a fitted effect of over 45% in size. An outline of the steps:
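In parallel with the Smad reporter read, viability of HEK 293T cells stably carrying SBE-bla is quantified by ATP luminescence following 5 hr compound treatment.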

Test [14] can be described thus: qHTS assay to identify small molecule agonists of the TGF-beta/Smad signaling pathway (AID 1346859; active = well fitted activation curve with a large enough effect in the signal ratio in the repeat runs, not every such curve was filed as active; the % refers to the signal ratio; also: series mostly up to about 77 µM). An outline of the steps:
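Screening used HEK 293T SBE-bla cells at 4,000/well. Test agents: 5 hr, 37 C. Detection: FRET substrate, 2 hr RT, then excitation 405 nm with emissions at 460 and 530 nm.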

Test [15] deals with Thyrotropin-releasing hormone receptor (Homo sapiens) (UniProt P34981). Briefly: qHTS assay to identify small molecule antagonists of the thyrotropin-releasing hormone receptor (TRHR) signaling pathway (AID 1346877; active = well fitted inhibition curve with a large enough effect in the repeat runs, not every such curve was filed as active; also: series mostly up to about 51 µM). An outline of the steps:
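Antagonism is measured as suppression of the calcium response to 1 nM TRH in TRHR-HEK293 cells that have been dye-loaded for 2 h at 37 °C after overnight plating. Each compound is tested at 15 concentrations in triplicate.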

Test [16] has the same target. As to the kind of experiment: qHTS assay to identify small molecule agonists of the thyrotropin-releasing hormone receptor (TRHR) signaling pathway (AID 1346891; calls by dose curve; also: series mostly up to about 58 µM). An outline of the steps:
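Readout was intracellular calcium fluorescence in TRHR-Hek293 cells. Cells were incubated 18 h, dye-loaded 2 h at 37 °C, and treated with compound in agonist mode.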

A short description of test [17]: Human pregnane X receptor (PXR) small molecule agonists, qHTS cell viability counter screen (AID 1346977). Also: nearly all actives have a fitted effect of over 50% in size. Also: potency is read from the fitted curve at half-maximal effect. An outline of the steps: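 In each well, the PXR reporter HepG2 line was checked for viability: CellTiter-Fluor reagent added 23hr post-dosing, fluorescence read after 1hr incubation at 37C.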
Test [18] in a line: Caspase-3/7 induction in CHO-K1 cells by small molecules, qHTS cell viability counter screen (AID 1346979). Also: nearly all actives have a fitted effect of over 35% in size. Also: potency is read from the fitted curve at half-maximal effect. An outline of the steps: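 Following a 5hr settling period, CHO-K1 cells at 1,500 per well received DMSO-dissolved compounds. Cell viability was quantified 16hr later by CellTiter-Fluor fluorescence, measured after 1hr with reagent at 37C.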
Test [19] can be described thus: Caspase-3/7 induction in HepG2 cells by small molecules, qHTS assay (AID 1346978). Also: nearly all actives have a fitted effect of over 15% in size. An outline of the steps: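 Caspase-3/7 induction was measured by Caspase-Glo 3/7 luminescence (30 min, room temperature) after a 17 hr compound exposure of wild-type HepG2 cells seeded at 2,000 per well and pre-incubated 5 hr.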
The target in test [20] is Androgen receptor (Homo sapiens) (UniProt P10275). As to the kind of experiment: qHTS assay to identify small molecule agonists of the androgen receptor (AR) signaling pathway in the presence of an antagonist (AID 1259381; calls by dose curve; also: nearly all actives have a fitted effect of over 15% in size). An outline of the steps: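 Agonist-mode confirmation screen: human MDA-kb2 cells stably expressing luciferase under an MMTV promoter bearing AR and GR response elements, co-treated with 3.0uM nilutamide (final). Luminescence measured after 16hr compound incubation.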

The structures appear in SMILES notation. Inconclusive results are not listed. Some structures have more than one record in an assay (separate samples or runs), and their calls can disagree. Activity calls are given as the source filed them. Unless noted, calls follow the shape of the dose curve; as a rule, active = well fitted curve in the direction sought with a large enough effect in the repeat runs; inconclusive = weak or mixed curves; inactive = no such curve, though single readings can be large; an effect the other way counts as inactive or inconclusive.

Chain of Estrogen receptor (Homo sapiens) (P03372 whole entry, looked up): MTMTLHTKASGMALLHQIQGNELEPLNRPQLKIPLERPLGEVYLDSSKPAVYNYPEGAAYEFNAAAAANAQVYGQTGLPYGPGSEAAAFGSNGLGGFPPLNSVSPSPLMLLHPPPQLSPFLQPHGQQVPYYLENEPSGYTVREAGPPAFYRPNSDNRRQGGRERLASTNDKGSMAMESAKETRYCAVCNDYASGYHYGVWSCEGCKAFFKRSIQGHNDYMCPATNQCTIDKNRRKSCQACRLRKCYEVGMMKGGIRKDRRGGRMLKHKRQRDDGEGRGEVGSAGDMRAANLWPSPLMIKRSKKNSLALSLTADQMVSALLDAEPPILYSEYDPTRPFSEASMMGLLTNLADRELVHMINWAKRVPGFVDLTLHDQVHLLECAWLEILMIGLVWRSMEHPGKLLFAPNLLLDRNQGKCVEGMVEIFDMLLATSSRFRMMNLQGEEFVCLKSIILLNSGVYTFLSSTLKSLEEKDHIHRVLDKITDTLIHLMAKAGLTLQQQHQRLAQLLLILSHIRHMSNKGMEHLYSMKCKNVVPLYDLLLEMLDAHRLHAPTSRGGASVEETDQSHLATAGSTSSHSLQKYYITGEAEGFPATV
Chain of Thyrotropin receptor (Homo sapiens) (P16473 whole entry, looked up): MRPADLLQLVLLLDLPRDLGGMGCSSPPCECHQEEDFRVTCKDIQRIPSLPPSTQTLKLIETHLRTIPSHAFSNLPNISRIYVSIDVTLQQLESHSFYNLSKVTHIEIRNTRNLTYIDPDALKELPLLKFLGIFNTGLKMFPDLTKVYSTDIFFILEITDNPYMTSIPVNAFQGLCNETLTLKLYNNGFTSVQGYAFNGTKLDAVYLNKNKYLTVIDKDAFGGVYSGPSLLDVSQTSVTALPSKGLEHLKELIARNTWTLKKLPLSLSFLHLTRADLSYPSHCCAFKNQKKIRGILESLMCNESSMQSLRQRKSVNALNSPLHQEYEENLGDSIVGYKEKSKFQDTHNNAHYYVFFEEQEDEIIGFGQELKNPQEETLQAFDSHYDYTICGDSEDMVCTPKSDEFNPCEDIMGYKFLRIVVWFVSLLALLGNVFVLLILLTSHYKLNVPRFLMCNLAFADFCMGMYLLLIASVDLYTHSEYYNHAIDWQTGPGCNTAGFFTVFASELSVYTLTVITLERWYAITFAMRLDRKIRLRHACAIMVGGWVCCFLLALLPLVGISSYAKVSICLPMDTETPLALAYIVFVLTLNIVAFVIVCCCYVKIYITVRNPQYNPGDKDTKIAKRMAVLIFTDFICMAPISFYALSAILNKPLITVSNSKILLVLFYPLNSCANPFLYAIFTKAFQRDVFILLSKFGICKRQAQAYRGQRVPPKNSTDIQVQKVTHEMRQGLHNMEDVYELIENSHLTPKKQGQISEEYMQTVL
Chain of Progesterone receptor (Homo sapiens) (P06401 whole entry, looked up): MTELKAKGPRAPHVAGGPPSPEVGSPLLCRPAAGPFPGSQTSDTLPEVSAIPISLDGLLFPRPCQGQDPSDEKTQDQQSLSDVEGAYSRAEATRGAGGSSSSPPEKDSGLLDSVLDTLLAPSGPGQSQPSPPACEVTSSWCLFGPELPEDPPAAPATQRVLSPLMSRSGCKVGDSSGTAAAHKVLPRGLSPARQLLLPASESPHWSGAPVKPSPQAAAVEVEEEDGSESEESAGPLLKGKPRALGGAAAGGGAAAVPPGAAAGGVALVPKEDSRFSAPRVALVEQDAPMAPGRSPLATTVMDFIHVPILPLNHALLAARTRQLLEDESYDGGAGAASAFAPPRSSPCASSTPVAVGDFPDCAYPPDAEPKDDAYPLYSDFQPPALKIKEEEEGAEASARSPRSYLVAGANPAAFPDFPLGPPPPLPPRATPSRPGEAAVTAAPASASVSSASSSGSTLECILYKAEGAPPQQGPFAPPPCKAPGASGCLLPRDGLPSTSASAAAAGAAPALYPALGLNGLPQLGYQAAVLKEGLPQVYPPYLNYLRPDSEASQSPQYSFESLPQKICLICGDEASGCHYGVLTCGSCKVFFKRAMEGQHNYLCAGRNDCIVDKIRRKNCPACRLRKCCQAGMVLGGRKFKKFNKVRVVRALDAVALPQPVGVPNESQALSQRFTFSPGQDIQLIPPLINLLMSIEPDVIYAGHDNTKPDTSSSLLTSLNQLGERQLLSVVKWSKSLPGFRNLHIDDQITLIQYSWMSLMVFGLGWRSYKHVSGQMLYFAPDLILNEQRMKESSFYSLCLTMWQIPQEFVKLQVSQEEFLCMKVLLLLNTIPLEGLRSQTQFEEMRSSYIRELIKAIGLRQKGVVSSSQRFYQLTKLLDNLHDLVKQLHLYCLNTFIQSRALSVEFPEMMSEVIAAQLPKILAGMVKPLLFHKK
Chain of Thyrotropin-releasing hormone receptor (Homo sapiens) (P34981 whole entry, looked up): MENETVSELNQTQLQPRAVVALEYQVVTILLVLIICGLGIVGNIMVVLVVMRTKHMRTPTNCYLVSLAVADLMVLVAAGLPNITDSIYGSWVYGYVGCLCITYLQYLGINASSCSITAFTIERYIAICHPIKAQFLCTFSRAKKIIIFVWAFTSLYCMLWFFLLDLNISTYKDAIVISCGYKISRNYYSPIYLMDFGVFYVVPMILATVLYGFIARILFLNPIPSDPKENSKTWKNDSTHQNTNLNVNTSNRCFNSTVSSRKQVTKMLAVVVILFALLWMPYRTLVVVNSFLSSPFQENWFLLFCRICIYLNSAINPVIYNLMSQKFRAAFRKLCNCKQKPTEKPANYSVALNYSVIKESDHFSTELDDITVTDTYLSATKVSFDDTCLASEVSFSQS
Chain of Androgen receptor (Homo sapiens) (P10275 whole entry, looked up): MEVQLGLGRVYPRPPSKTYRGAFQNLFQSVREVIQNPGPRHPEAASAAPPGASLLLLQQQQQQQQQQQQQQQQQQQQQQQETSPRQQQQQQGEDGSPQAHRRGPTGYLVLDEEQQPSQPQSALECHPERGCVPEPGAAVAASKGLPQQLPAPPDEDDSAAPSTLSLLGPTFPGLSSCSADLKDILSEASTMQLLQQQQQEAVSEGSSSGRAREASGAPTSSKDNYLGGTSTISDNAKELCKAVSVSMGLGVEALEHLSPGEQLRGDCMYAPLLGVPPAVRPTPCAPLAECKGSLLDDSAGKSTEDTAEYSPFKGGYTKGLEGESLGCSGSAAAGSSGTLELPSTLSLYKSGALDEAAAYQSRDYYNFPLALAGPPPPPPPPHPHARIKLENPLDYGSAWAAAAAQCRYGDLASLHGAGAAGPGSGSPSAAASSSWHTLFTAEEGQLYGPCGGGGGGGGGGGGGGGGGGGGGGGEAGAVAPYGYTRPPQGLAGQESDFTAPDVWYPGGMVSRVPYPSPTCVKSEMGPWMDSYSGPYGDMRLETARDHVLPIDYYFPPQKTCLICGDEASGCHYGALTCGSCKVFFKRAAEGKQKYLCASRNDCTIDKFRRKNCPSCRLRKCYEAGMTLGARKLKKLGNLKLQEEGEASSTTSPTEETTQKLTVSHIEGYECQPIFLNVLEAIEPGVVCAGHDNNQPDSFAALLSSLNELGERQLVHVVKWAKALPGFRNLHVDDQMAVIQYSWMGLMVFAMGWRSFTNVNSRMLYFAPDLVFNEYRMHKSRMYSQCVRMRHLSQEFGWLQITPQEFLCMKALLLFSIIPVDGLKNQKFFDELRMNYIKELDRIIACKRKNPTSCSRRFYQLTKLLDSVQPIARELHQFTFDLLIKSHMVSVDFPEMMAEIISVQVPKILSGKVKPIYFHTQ

Regarding `CC(=O)C=C(C)C`, the result in [1], in [5], in test [7], in [8], in test [13] and in test [15] was inactive. Also, the Potency result in test [2], in test [3], in test [4], in test [6], in test [9] and in test [10] was “inactive” throughout. The Potency entry in [11], in test [12], in test [14], in test [16], in [17] and in test [18] was “inactive” each time.
In the case of `Cc1ccccc1O`, the outcome in test [1], in test [5], in test [7], in test [8], in test [13] and in [19] was inactive. In addition, the Potency entry in test [2], in [3], in test [4], in [6], in test [9] and in [10] was “inactive” in each case. Also, the Potency entry in [11], in test [12], in [14], in test [16], in [17] and in [18] was “inactive” throughout.
As for `C#CCN(C)[C@H](C)Cc1ccccc1`, the result in test [1], in test [5], in [7], in test [8], in [13] and in test [15] was inactive. Moreover, the compound was classed as inactive in test [19]. Moreover, the Potency result in test [2], in [3], in test [4], in test [6], in [9] and in [10] was “inactive” in each case. For the same compound, the Potency entry in test [11], in [12], in test [14], in test [16], in test [17] and in test [18] was “inactive” throughout.
For the compound `CCOP(=S)(OCC)Oc1cnc2ccccc2n1`, the result in [1], in test [5], in test [7], in [8], in test [13] and in test [19] was inactive. Moreover, the Potency result in [2], in [3], in [4], in [6], in test [9] and in test [10] was “inactive” throughout. In addition, the Potency result in test [11], in test [12], in test [14], in test [16], in [17] and in test [18] was “inactive” throughout.
Regarding `COCCl`, the result in test [1], in [20], in test [5], in test [7], in [8] and in [13] was inactive. Moreover, the Potency result in test [2], in test [3], in test [6], in test [9], in test [10] and in test [11] was “inactive” in each case. Also, the Potency entry in [12] and in test [14] was “inactive” in each case. The Potency was 39.8 µM (active) and inactive in test [17]; 20.1 µM (active) and inactive in [18].
On to `Cc1cccc([N+](=O)[O-])c1`, for which the result in test [1], in [5], in test [7], in [8], in test [13] and in [15] was inactive. The result in test [19] was inactive. Also, the Potency entry in [2], in test [3], in test [4], in [6], in [9] and in [10] was “inactive” each time. For the same compound, the Potency entry in [11], in test [12], in [14], in test [16], in test [17] and in test [18] was “inactive” each time.
Turning to `C1CC2OC2CC1C1CO1` (configuration not stated), the outcome in test [1], in [5], in test [7], in test [8] and in test [13] was inactive. The Potency result in test [2], in test [3], in test [4], in test [6], in test [9] and in [10] was “inactive” throughout. Also, the Potency result in test [11], in test [12], in [14], in test [17] and in test [18] was “inactive” in each case.
As to `Clc1ccc(Cl)cc1`, the outcome in test [1], in [5], in [7], in test [8], in test [13] and in test [15] was inactive. The Potency entry in [2], in test [3], in test [4], in test [6], in [9] and in [10] was “inactive” each time. In addition, the Potency entry in test [11], in [12], in test [14] and in [16] was “inactive” each time. Besides, the Potency is 2.17 µM (active) and inactive in [17]; 2.17 µM (active) in test [18].
